# The list is not random: actives were taken first. Their share in the collection is about 3.4%.
# COUP-TFII inh = NR2F2 transcriptional activity inhibitors, primary screen, cell-based, luciferase reporter, HEK293T, luminescence. inhibition, % at 8.6 µM. 370,000 compounds, 0.7% hits. HEK293T NGFI-A luciferase reporter;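 active = inhibition above a per-plate cutoff, mean inhibition of test wells between control levels plus 3 SD, cut at about 38% in these data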;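 also: cells cotransfected with COUP-TFII expression vector driving the NGFI-A reporter; 0% = median of COUP-TF2 test wells and 100% = reporter-only cells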
# Gli-Sufu block = Gli-Sufu pathway antagonists, primary screen, luciferase luminescence, Sufu-KO-LIGHT cells, uHTS; Sufu-KO-LIGHT fibroblasts, Gli luciferase reporter luminescence; inhibition, % at 5 µM; 340,000 compounds, 0.74% hits;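 active = inhibition above about 55%, limit read from the data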;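 also: 0% = DMSO-treated cells and 100% = wells with medium but no cells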
# H9c2 protect = cardioprotection against H2O2-induced cell death, primary screen, uHTS, H9c2 cells, ATPLite luminescence. H9c2 cardiomyocytes, H2O2 injury protection, 2 h. protection from H2O2 cell death, % at 20 µM. 360,000 compounds, 0.63% hits. AID 588492, 2011;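 active = compounds giving at least 50% protection of heart cells from peroxide-induced death in the single-dose screen, raw or plate-pattern-corrected value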;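 also: 0% = DMSO wells with peroxide and 100% = DMSO wells without peroxide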
# SMARCA2 activ = SMARCA2 (BRM) function activators, primary screen, cell-based, luminescence, high throughput | 370,000 compounds, 1% hits | MG213 cells, MMTV-luciferase reporter, dexamethasone, overnight | activation, % at 9.1 µM; in the data active = activation above about 7.8%;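 also: 0% = vehicle wells and 100% = reference activator wells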
# GalR3 antagonist = GalR3 antagonists in HEK293 cells, primary screen, cell-based, fluorescence readout; HEK293 GalR3-CNG cAMP membrane potential fluorescence; galR3 body fused to GalR1 C-terminus; inhibition, % at 3 µM; 360,000 compounds, 0.44% hits; AID 651719, 2012;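 active = inhibition above the screen-wide average plus 3 SD, cut at about 13% in these data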;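 also: forskolin and galanin both at EC90 stimulate the cells; cAMP rise reported by CNG channel membrane potential dye signal; 0% = forskolin plus galanin with DMSO and 100% = forskolin alone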
# Target sequence (O60755 1-299 limits assumed): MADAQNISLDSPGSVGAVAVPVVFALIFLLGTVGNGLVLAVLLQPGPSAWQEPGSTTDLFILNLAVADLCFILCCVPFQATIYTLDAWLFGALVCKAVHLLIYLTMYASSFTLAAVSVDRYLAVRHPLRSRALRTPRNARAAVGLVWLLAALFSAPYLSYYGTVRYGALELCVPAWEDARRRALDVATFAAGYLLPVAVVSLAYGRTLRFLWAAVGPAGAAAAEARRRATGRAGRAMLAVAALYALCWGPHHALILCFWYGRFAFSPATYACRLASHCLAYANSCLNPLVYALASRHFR
# FXN GAA850 act = FXN promoter activators, primary screen, cell-based, luciferase luminescence, HEK293 lucGAA850; HEK293 lucGAA850 FXN promoter luciferase reporter, 24 h; percent of 10 µM SAHA response; AID 540364, 2011; 360,000 compounds, 0.56% hits; activation, % at 6 µM;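 active = activation above the average of all compounds screened plus 3 SD, cutoff fixed separately per campaign, cut at about 7.5% in these data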;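 also: 0% = DMSO wells and 100% = 10 µM SAHA wells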
# Gli-Sufu confirm = Gli-SUFU pathway antagonists, confirmation, single concentration, luciferase luminescence, Sufu-KO-LIGHT cells; shares compounds with Gli-Sufu block; Gli luciferase reporter; inhibition, % at 5 µM; 2,500 compounds, 40% hits; AID 602428, 2012;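 active = mean inhibition at 5 µM reaching about 45%, limit read from the data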;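 also: plate controls were DMSO-treated cells for no effect and wells lacking cells for full effect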
# Gli cytotox = cytotoxicity in Sufu-KO-LIGHT cells, confirmation, cytotoxicity control for Gli-SUFU antagonist project, cell-based, ATP luminescence, single concentration. AID 651994, 2013. shares compounds with Gli-Sufu block. cytotoxicity, % at 5 µM. 2,500 compounds, 32% hits;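 active = mean cytotoxicity at 5 µM above about 25%, limit read from the data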;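 also: cells exposed to compound overnight for roughly 16 to 18 hours; plate controls were DMSO wells with cells for no effect and medium without cells for full effect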
# Wnt3a counter = Wnt3a reporter signal inhibition, confirmation, counter-screen for Gli-SUFU antagonist project, Wnt-LIGHT cells, luminescence, single concentration; shares compounds with Gli-Sufu block; Wnt3a-driven luciferase reporter; inhibition, % at 6.25 µM; 2,500 compounds, 20% hits; AID 651995, 2013;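 active = mean inhibition above about 25%, limit read from the data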
# The depositor's hits bear a star; x = not tested or not shown.
SMILES,COUP-TFII inh,Gli-Sufu block,H9c2 protect,SMARCA2 activ,GalR3 antagonist,FXN GAA850 act,Gli-Sufu confirm,Gli cytotox,Wnt3a counter
Cc1[nH]c2ccccc2c1SCc1nnc(SCc2ccc(Cl)cc2)n1C,11,51,-2,-3,-3,-1,24,4,43*
CCOC(=O)c1c(NC(=O)COc2ncnc3ccccc23)sc(C(C)=O)c1C,19,55*,-10,-4,-2,5,38,22,-9
S=C(Nc1cccnc1)NC1CCCC1,-15,59*,0,-4,5,2,6,6,4
CCOc1ccc(Oc2c(Cl)c(Br)nn(Cc3cccc4ccccc34)c2=O)cc1,3,x,x,-2,x,x,x,x,x
CN1CCN(c2ccccc2/C=N/NC(=O)c2cccnc2)CC1,23,66*,11,-1,-4,0,26,9,4
CC12CCC(=O)N1C(C(=O)Nc1ccc(F)cc1)CS2 (centres undefined),-1,9,2,-3,-2,0,x,x,x
CN(C)S(=O)(=O)c1ccc2oc(SCC(N)=O)nc2c1,-1,67*,9,0,-2,0,12,7,-3
CCOC(=O)N1CCC(N(C(=O)Nc2ccc(Cl)c(Cl)c2)C(C)CC)CC1 (centres undefined),-3,65*,-17,-3,1,-1,31,20,-37
CCn1nnc(NC(=O)C(c2ccccc2)c2ccccc2)n1,-11,59*,-1,5,2,4,19,13,-7
C=CCN1C(=O)[C@@H](CC(=O)NCCc2ccccc2OC)[C@]2(C(=O)OC)CCCCC=C12,1,x,x,0,x,x,x,x,x
Clc1ccc(/C=C\c2nccc3c2[nH]c2ccccc23)cc1,0,-5,-11,0,-2,3,x,x,x
Cc1ccccc1S(=O)(=O)N1CCCc2nc(-c3ccc(Br)cc3)ccc21,-9,x,x,-2,-6,x,x,x,x
O=C1CCc2cc(NS(=O)(=O)c3ccc(Cl)cc3)cc3c2N1CC3,-16,6,3,-1,-2,3,x,x,x
CCOC(=O)C1CCCCN1C(=O)c1oc2c(Cl)cc(C)cc2c1C (centres undefined),10,9,-10,3,0,1,x,x,x
S=C(Nc1cccc(Cl)c1Cl)Nn1cnnc1,-9,4,-7,-5,-9,2,x,x,x
CCCCCn1cnc2sc(-c3ccccc3)cc2c1=O,-29,-98,-3,3,-2,4,x,x,x
O=C(Nc1ccc(F)cc1)OCc1cn(Cc2cccc(F)c2F)nn1,2,x,x,-1,x,x,x,x,x

# Screens (PubChem)
